Hits are enriched below; roughly 7.4% of the tested compounds scored in any of these assays.
Rab9 prom act = qHTS Assay for Rab9 Promoter Activators | Huh7 Rab9 promoter-luciferase reporter, luminescence, 24 h | Potency, µM (doses to about 9.22 µM), for the others: at the top dose activation, negative = inhibition, usual class: activators | 2.8% of 320,000 active | AID 485297, 2010; note: % of control where 0% means no effect; nearly all actives have a fitted effect of over 60% in size
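Luciferase signal after 10 min detection reagent at ambient indicates Rab9 promoter upregulation; stably transfected Huh7 cells were treated 24 h with compound in DMSO at 37 °C, 5% CO2.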
ELG1 genotox = qHTS screen for small molecules that induce genotoxicity in human embryonic kidney (HEK293T) cells expressing luciferase-tagged ELG1. HEK293T ELG1-luciferase reporter, luminescence, 16 h. Potency, µM (series often up to 46 µM), inactives show at the highest dose activity change, positive = activation, actives largely listed as activators. 1.3% of 330,000 active; note: % of control where 0% means no effect; nearly all actives have a fitted effect of over 60% in size
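Screening used a luciferase reporter fused to human ELG1 in HEK293T cells. Luminescence was read on a CCD plate imager after 16 hr exposure and 30 min ONE-Glo incubation.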
NPC1 promoter act = qHTS Assay for NPC1 Promoter Activators. Huh7 NPC1 promoter luciferase reporter, 24 h. Potency, µM (series often up to 9.22 µM), for the others: top-dose activation, usual class: activators. 2.4% of 320,000 active. AID 485313, 2010; note: % of control where 0% means no effect; nearly all actives have a fitted effect of over 60% in size
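Stable NPC1-promoter luciferase Huh7 line; cpd (DMSO) 24 h, 37 °C, 5% CO2; Amplite luciferase reagent 10 min RT; luminescence readout. qHTS format.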
FLuc modulator = qHTS profiling assay for firefly luciferase inhibitor/activator using purifed enzyme and Km concentrations of substrates (counterscreen for miR-21 project); Luciferin 4-monooxygenase (Photinus pyralis), P08659; purified FLuc, Km substrates, luminescence inhibition; Potency, µM (series often up to 57.5 µM), inactives show at the highest dose activity change, negative = inhibition, most hits filed as inhibitors; 6.9% of 360,000 active; AID 588342, 2011;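 note: plate controls were vehicle for no effect and reference inhibitor for full effect; nearly all actives have a fitted effect of over 55% in size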
Target sequence (P08659 whole entry, looked up): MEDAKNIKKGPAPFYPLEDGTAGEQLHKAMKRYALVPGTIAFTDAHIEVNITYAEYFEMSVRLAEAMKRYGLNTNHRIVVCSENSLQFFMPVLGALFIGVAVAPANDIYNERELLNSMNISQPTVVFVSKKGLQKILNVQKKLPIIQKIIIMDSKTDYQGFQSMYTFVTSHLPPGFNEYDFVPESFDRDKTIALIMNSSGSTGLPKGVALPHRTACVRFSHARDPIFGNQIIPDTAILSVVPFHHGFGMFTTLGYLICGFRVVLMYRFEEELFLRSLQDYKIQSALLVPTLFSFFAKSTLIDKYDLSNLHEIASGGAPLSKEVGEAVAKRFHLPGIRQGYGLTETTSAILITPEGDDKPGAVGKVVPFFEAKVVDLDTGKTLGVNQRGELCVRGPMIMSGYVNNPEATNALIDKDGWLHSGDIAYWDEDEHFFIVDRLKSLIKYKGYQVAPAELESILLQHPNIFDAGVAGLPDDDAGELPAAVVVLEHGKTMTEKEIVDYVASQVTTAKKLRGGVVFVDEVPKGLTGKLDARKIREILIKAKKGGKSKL
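Biochemical qHTS of compounds, final roughly 60 µM downward over six points, against 10 nM purified firefly luciferase using Km concentrations of substrates (10 uM D-luciferin, 10 uM ATP) in Tris acetate pH 7.5 buffer; luminescence output.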
SMN2 splice up = qHTS Assay for Enhancers of SMN2 Splice Variant Expression | HEK293 SMN2-luciferase splicing reporter, luminescence, 30-36 h | Potency, µM (titrated, usually from 46.1 µM), inactives show at the top dose activity change, positive = activation, actives largely listed as activators | 2.8% of 210,000 active | AID 1458, 2008; note: % of control where 0% means no effect; nearly all actives have a fitted effect of over 55% in size
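HEK293 cells carry an SMN2 minigene-luciferase reporter in which exon 7 inclusion puts luciferase in frame. Cells were seeded at 2000 cells/well, attached for 10-12 hours, then exposed to compounds for 30-36 hours at 37C before ONE-Glo luminescence.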
* = called active by the depositor; ? = inconclusive; / = not tested or not shown; [ ] = dose if it differs, or a comment. Calls come from the whole dose curve; as a rule, active = well fitted curve in the direction sought with a large enough effect; inconclusive = small, poorly fitted or top-dose-only effect, or another doubt; inactive = no such curve, though single readings can be large; an effect the other way counts as inactive or inconclusive. Potency is the fitted concentration of half-maximal effect.

SMILES	Rab9 prom act	ELG1 genotox	NPC1 promoter act	FLuc modulator	SMN2 splice up
CCC(C)c1ccc(NC(=O)C2CCCN(c3ncccn3)C2)cc1 (stereo not given)	1%	-1%	4%	15µM*	8%
O=C(Nc1ccsc1C(=O)O)c1cccc(Oc2ccccc2)c1	0.89µM*	?	1.8µM*	0.76µM*	/
COc1cccc(CN2C(=O)c3ccccc3Sc3ccc(C(=O)N(C)Cc4ccccc4)cc32)c1	/	/	/	4%	-11%
Fc1cccc2sc(Nc3nc4cc5c(cc4s3)OCO5)nc12	3.2µM*	7.3µM*	4µM*	4.3µM*	5µM*
Cc1ccc(C)c(CN2C(=O)c3ccccc3S(=O)(=O)c3ccc(C(=O)N4CCN(Cc5ccccc5)CC4)cc32)c1	/	/	/	-4%	2%
COc1cc(C2CC(=O)N(Cc3cccc(F)c3)c3ccccc3S2)cc(OC)c1OC (stereo not given)	/	/	/	-12%	-15%
CC(NC(=O)c1noc2c1CCCCC2)c1ccccc1 (stereo not given)	28%	5%	11%	-19%	-1%
O=S(=O)(c1ccccc1)N1CCC2(CCCN(Cc3ccncc3)C2)CC1	/	/	/	/	-13%
Cc1ccc(OCC(=O)Nc2ccncc2)cc1	0%	5%	0%	13µM*	/
O=C(Cc1ccccc1)Nc1cccc(-c2nnc(-c3ccco3)o2)c1	5%	0%	0%	-17%	7%
O/N=C(/CCc1ccccc1)c1ccc2c(c1)OCCO2	2.8µM*	21µM*	4µM*	13µM*	16µM*
Cc1cc(C)c2c(N)c(C(=O)Nc3ncc(C)s3)sc2n1	?	?	-10%	0.095µM*	-56%
Clc1ccc(C2=Nn3c(nnc3-c3cc(-c4ccccc4)n[nH]3)SC2)cc1	-10%	-25%	8%	-4%	21%
Cc1cccc(N2CCN(C(=O)C3CCCN(S(=O)(=O)c4ccc5c(c4)oc(=O)n5C)C3)CC2)c1C (stereo not given)	/	/	/	-8%	-42%
O=C(OCC(=O)N1CCOCC1)c1ccc2ccccc2c1O	4µM*	?	3.2µM*	17µM*	/
O=[N+]([O-])c1ccc(COc2ccccc2/C=N/O)cc1	?	13%	?	?	16µM*
Cc1nc(NC(=O)CSc2ccc(-c3nc4ccccc4[nH]3)cn2)sc1C	?	?	?	-13%	17%
CN(C)c1ncccc1-c1nc2ccccc2s1	-3%	0%	-1%	-13%	4%
CC(=O)c1ccc(NC(=O)COc2ccccc2-c2nc(-c3ccc(C)cc3)no2)cc1	/	/	/	3%	/
CN1CCC(=NNC(=O)C(=O)Nc2ccccc2)CC1	?	14%	11%	?	5%
O=C(O)c1ccc(-c2nc3ccccc3[nH]2)cc1	-11%	2%	-2%	15µM*	14%
CC(=O)Oc1ccc2c(=O)oc(-c3ccccc3)nc2c1	0%	1%	1%	7.6µM*	/
S=C(Nc1ccc2c(c1)OCO2)N1CCN(Cc2ccco2)CC1	?	15%	?	1.3µM*	/
O=c1c2sccc2nc(SCc2cc(=O)n3ccccc3n2)n1Cc1ccccn1	4µM*	?	?	-3%	13µM*
Cc1ccc(NC(=O)Cn2c(=O)n(CCc3ccccc3)c(=O)c3c4c(sc32)CCCC4)c(C)c1	/	/	/	2%	2%
SMILES	Rab9 prom act	ELG1 genotox	NPC1 promoter act	FLuc modulator	SMN2 splice up
Cc1ccccc1NS(=O)(=O)c1ccc2c3c(cccc13)C(=O)N2C	0%	21µM*	-5%	2%	/
Cc1cc(NC(=O)C2CC2)n(-c2nc3ccccc3s2)n1	18%	7%	-1%	15µM*	0%
O=C1OCC2OC(O)C(O)C(O)C2OC(=O)c2cc(O)c(O)c(O)c2-c2c(O)c(O)c3oc(=O)c4c(c(O)c(O)c5oc(=O)c2c3c54)-c2c1cc(O)c(O)c2O (stereo not given)	-12%	1%	-3%	27µM*	/
O=C(Cn1c(SCc2ccccc2F)nc2ccncc21)Nc1ccccc1C(F)(F)F	/	/	/	?	0%
COc1ccccc1C(=O)Nc1cc(-c2ccc(C)cc2)no1	?	?	?	6µM*	?
Cc1ccc(C(=O)Oc2oc(-c3ccco3)nc2C=Nc2ccc(Cl)cc2)cc1	3.2µM*	?	1.8µM*	4.8µM*	14µM*
O=C(Nc1ccc(NC(=O)c2cccs2)cc1)c1cccnc1	19%	1%	7%	5%	8%
O=C(OCC(=O)N1CCN(C(=O)c2ccco2)CC1)c1cc(=O)c2ccccc2o1	-2%	1%	-3%	-1%	-12%
O=C(Nc1cccc(-n2cnnn2)c1)c1ccco1	4%	0%	-1%	-4%	5%
COc1ccc(C(=O)Cc2nnc(C)s2)cc1	?	?	?	19µM*	?
COC(=O)c1sc(NC(=O)c2c(C)noc2C)nc1C	-2%	?	6%	24µM*	/
CCOC(=O)c1c(NC(=O)CSc2cn(CCNC(=O)c3ccccc3OC)c3ccccc23)sc2c1CCC2	/	/	/	-2%	16%
O=C(Nc1ccccc1C(F)(F)F)N1CCC2(CC1)Oc1ccccc1C(=O)N2Cc1ccccc1F	/	/	/	-11%	-2%
CN(C)S(=O)(=O)c1cccc(NC(=O)COC(=O)c2cc3ccccc3oc2=O)c1	3.2µM*	9.2µM*	3.5µM*	13µM*	/
O=[N+]([O-])c1cccc(S(=O)(=O)Nc2cccc(-c3ccc(N4CCOCC4)nn3)c2)c1	?	?	25%	2.1µM*	/
CN(CC(=O)Nc1ccc(Cl)c(C(F)(F)F)c1)C(=O)CCNC(=O)c1ccco1	-2%	-2%	1%	8%	/
N#Cc1c(/N=C/c2ccc(-c3ccc(C(=O)O)c(Cl)c3)o2)sc2c1CCCC2	-4%	8%	1%	2.4µM*	/
COc1ccc(/C=C/C(=O)c2ccncc2)c2ccccc12	-5%	-4%	2%	?	-57%
CC(=O)c1ccc(OCc2cc(C(=O)NC3CCCCC3)no2)cc1	4µM*	-6%	3.5µM*	?	/
COc1cc(CNCCSc2nnnn2C)ccc1OCc1ccc(C)cc1	/	/	/	?	19%
Oc1ccc(Br)cc1-c1cc(-c2ccccc2F)[nH]n1	-1%	0%	-5%	-2%[2.3 µM]	?
COc1ccc(C(=O)Nc2ccc(N3CCN(C)CC3)cc2)cc1	?	?	?	19µM*	/
[O-]/[N+](=C/c1ccc(F)cc1)c1ccc(Cl)cc1	18%	16µM*	?	4.8µM*	11%
O=C1C(C=NCc2cccnc2)=C(O)c2ccccc21	?	2.1µM*	14%	1.9µM*	/
O=C(CSc1nnnn1C1CCCC1)c1ccc2c(c1)OCCO2	0.63µM*	15%	1.1µM*	0.76µM*	21%
OCC1O[C@@H](OC2C(O)C(CO)O[C@@]2(CO)O[C@@H]2OC(CO)C(O)C(O)C2O)C(O)C(O)C1O (stereo not given in full)	/	/	/	/	-2%
CC(Cc1ccccc1)NC(=O)c1ccc([N+](=O)[O-])cc1 (stereo not given)	1.8µM*	?	2.8µM*	12µM*	14µM*
